Several values for one entry are separate records, joined by “and”; a condition that tells them apart may be missing. Equal values may be shown once. Records with an inconclusive call do not appear. Where a call stands in place of a potency, no number is given. Activity calls are given as the source filed them. Unless noted, calls come from the whole dose curve; as a rule, active = well fitted curve in the direction sought with a large enough effect in the repeat runs; inconclusive = weak or mixed curves; inactive = no such curve, though single readings can be large; an effect the other way counts as inactive or inconclusive.
Columns and labels:
[1] = qHTS assay to identify small molecule antagonists of the glucocorticoid receptor (GR) signaling pathway - cell viability counter screen (AID 720693); note: nearly all actives have a fitted effect of over 55% in size
[2] = qHTS assay for identifying genotoxic compounds that show differential cytotoxicity against isogenic chicken DT40 cell lines with known DNA damage response pathways - wild type cell line (AID 743012); note: nearly all actives have a fitted effect of over 60% in size; note: potency is the fitted concentration of half-maximal effect
In short: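 Quantitative HTS on parental DT40 cells: 40 h compound treatment at 37 C/5% CO2, with viability then determined by CellTiter-Glo luminescence. Values serve as the DNA repair-proficient reference for differential cytotoxicity.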

[3] = qHTS assay for identifying genotoxic compounds that show differential cytotoxicity against isogenic chicken DT40 cell lines with known DNA damage response pathways - Rev3 mutant cell line (AID 743014); note: nearly all actives have a fitted effect of over 55% in size; note: potency is the fitted concentration of half-maximal effect
[4] = qHTS assay for identifying genotoxic compounds that show differential cytotoxicity against isogenic chicken DT40 cell lines with known DNA damage response pathways - Rad54/Ku70 mutant cell line (AID 743015); note: nearly all actives have a fitted effect of over 60% in size; note: potency is the fitted concentration of half-maximal effect
[5] = qHTS assay to identify small molecule antagonists of the androgen receptor (AR) signaling pathway - cell viability counter screen (AID 743033; note: nearly all actives have a fitted effect of over 45% in size)
[6] = qHTS assay to identify small molecule antagonists of the thyroid receptor (TR) signaling pathway - cell viability counter screen (AID 743064); note: nearly all actives have a fitted effect of over 50% in size; note: potency is the fitted concentration of half-maximal effect
In short: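 Viability of T3-stimulated (1 nM final) GH3.TRE-Luc cells is measured by CellTiter-Fluor fluorescence after 23.5 h compound exposure at 37 °C plus 30 min reagent incubation.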

[7] = qHTS assay to identify small molecule antagonists of the thyroid receptor (TR) signaling pathway (AID 743065); note: nearly all actives have a fitted effect of over 55% in size; note: potency is the fitted concentration of half-maximal effect
In short: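 Antagonism measured as loss of luciferase signal in GH3 cells stably carrying a TRE-luciferase reporter, co-treated with compound and T3 (1 nM final) for 23.5 h at 37 C. Viability was read in the same well by CellTiter-Fluor.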

[8] = system: thyroid hormone receptor (rat, GH3 cells); experiment: qHTS assay to identify small molecule agonists of the thyroid receptor (TR) signaling pathway (AID 743066; calls by dose curve)
[9] = biological target: Estrogen receptor (Homo sapiens) (UniProt P03372); experiment: qHTS assay to identify small molecule antagonists of the estrogen receptor alpha (ER-alpha) signaling pathway (AID 743069; active = well fitted curve in the direction sought with a large enough effect in the signal ratio in the repeat runs, not every such curve was filed as active; the % refers to the signal ratio; note: potency is the fitted concentration of half-maximal effect)
Chain of Estrogen receptor (Homo sapiens) (P03372 whole entry, looked up): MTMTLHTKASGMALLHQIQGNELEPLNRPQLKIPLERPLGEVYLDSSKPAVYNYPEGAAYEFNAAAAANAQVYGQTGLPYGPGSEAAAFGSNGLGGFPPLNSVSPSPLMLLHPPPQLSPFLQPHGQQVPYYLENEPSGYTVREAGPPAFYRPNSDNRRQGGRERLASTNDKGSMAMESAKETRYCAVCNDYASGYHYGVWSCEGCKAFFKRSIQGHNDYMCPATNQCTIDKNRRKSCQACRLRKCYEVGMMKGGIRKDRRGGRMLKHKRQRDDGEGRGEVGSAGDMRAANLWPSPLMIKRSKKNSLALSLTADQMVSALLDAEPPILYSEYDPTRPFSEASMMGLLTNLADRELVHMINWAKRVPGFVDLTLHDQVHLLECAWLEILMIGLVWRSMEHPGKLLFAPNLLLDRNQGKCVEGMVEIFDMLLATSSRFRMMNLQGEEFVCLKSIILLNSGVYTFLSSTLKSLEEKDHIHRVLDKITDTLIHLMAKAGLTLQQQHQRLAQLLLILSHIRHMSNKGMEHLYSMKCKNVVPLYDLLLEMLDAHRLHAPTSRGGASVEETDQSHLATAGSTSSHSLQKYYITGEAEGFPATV
In short: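 Compound effects are measured against 17beta-estradiol stimulation in HEK293 cells with a UAS-controlled beta-lactamase reporter for ER-alpha. Exposure lasts 18 hr at 37C; LiveBLAzer B/G FRET substrate follows for 2 hr at room temperature.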

[10] = biological target: Estrogen receptor (Homo sapiens) (UniProt P03372); experiment: qHTS assay to identify small molecule agonists of the estrogen receptor alpha (ER-alpha) signaling pathway (AID 743075; calls by dose curve)
[11] = qHTS assay to identify small molecule antagonists of the estrogen receptor alpha (ER-alpha) signaling pathway using the BG1 cell line - cell viability counter screen (AID 743081);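 note: compound given together with 17beta-estradiol as the ER stimulus; series mostly up to about 70 µM; nearly all actives have a fitted effect of over 45% in size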
[12] = qHTS assay to identify small molecule antagonists of the androgen receptor (AR) signaling pathway using the MDA cell line - cell viability counter screen (AID 743041; note: nearly all actives have a fitted effect of over 45% in size)
In short: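 R1881-driven MDA-kb2 AR-luc cells, 3,000/well, were dosed with library compounds for 16 h; cell health came from CellTiter-Fluor fluorescence in the reporter wells.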

[13] = qHTS assay to identify small molecule antagonists of the estrogen receptor alpha (ER-alpha) signaling pathway - cell viability counter screen (AID 743074; calls by dose curve;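 note: HEK293 cells carrying ER-alpha-UAS-bla reporter stimulated with 17beta-estradiol; nearly all actives have a fitted effect of over 45% in size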)
Aromatase (Homo sapiens) = Aromatase (Homo sapiens) (UniProt P11511); experiment: qHTS assay to identify aromatase inhibitors (AID 743083); note: series mostly up to about 70 µM; nearly all actives have a fitted effect of over 55% in size
Chain of Aromatase (Homo sapiens) (P11511 whole entry, looked up): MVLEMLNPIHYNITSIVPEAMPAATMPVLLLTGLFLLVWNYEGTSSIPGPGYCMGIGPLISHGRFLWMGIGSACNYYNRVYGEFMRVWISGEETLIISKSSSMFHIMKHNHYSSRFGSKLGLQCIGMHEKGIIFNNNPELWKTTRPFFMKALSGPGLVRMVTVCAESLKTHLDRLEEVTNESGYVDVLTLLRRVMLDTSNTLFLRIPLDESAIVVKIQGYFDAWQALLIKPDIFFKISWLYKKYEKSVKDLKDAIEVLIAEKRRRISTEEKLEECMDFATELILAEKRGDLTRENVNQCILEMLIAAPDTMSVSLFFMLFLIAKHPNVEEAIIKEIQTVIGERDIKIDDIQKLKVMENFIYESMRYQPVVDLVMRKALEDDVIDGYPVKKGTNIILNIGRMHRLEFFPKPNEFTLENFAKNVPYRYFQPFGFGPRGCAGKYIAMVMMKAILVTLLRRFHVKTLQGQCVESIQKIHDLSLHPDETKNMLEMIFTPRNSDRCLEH

[14] = biological target: Estrogen receptor (Homo sapiens) (UniProt P03372); experiment: qHTS assay to identify small molecule agonists of the estrogen receptor alpha (ER-alpha) signaling pathway using the BG1 cell line (AID 743079); note: nearly all actives have a fitted effect of over 20% in size; note: potency is the fitted concentration of half-maximal effect
[15] = qHTS assay to identify small molecule antagonists of the estrogen receptor alpha (ER-alpha) signaling pathway using the BG1 cell line (AID 743080; calls by dose curve;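 note: BG1 cells stimulated with 17beta-estradiol alongside compound; series mostly up to about 70 µM; nearly all actives have a fitted effect of over 25% in size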)
In short: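 Readout is ONE-Glo luminescence, taken 30 min at room temperature after reagent addition, preceded by a CellTiter-Fluor viability read; BG1-Luc-4E2 cells had received compound and 17beta-estradiol for 21.5 h at 37 C.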

[16] = biological target: Androgen receptor (Homo sapiens) (UniProt P10275); experiment: qHTS assay to identify small molecule antagonists of the androgen receptor (AR) signaling pathway (AID 743035; active = well fitted inhibition curve with a large enough effect in the signal ratio in the repeat runs, not every such curve was filed as active; the % refers to the signal ratio; note: potency is the fitted concentration of half-maximal effect)
Chain of Androgen receptor (Homo sapiens) (P10275 whole entry, looked up): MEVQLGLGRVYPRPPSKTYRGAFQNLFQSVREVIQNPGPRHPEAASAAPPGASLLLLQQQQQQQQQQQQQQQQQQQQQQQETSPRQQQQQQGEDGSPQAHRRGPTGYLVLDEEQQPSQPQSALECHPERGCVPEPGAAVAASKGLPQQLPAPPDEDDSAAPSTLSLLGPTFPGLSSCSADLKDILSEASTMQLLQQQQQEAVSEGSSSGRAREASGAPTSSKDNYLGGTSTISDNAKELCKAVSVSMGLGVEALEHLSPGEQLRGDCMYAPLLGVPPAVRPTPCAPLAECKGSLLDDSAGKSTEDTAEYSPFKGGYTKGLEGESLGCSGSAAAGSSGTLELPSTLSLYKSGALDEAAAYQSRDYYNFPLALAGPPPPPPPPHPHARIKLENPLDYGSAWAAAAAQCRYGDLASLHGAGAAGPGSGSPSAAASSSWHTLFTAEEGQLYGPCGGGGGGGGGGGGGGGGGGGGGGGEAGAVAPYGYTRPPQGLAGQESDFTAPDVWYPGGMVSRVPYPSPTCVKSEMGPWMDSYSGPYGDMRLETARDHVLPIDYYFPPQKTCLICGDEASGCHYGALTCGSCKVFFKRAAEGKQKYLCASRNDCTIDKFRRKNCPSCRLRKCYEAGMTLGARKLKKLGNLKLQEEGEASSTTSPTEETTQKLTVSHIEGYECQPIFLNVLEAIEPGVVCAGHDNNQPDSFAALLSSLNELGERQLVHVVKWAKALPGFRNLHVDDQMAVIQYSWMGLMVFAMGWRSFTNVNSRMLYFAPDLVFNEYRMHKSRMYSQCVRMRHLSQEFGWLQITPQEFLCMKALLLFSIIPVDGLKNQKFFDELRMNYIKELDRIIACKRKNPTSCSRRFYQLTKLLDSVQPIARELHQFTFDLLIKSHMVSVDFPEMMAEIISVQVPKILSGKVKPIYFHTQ
In short: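 Cell line: GeneBLAzer AR-UAS-bla GripTite (HEK293). Stimulus: R1881 added after compound. Exposure: 16 h, 37C, 5% CO2. Readout: LiveBLAzer B/G FRET fluorescence after 2 h at room temperature.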

[17] = biological target: Androgen receptor (Homo sapiens) (UniProt P10275); experiment: qHTS assay to identify small molecule agonists of the androgen receptor (AR) signaling pathway using the MDA cell line (AID 743040; note: nearly all actives have a fitted effect of over 20% in size)
In short: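 After a 5 h incubation at 37C and 0% CO2, MDA-kb2 reporter cells were dosed with compounds in DMSO and kept 16 h under the same conditions. Luciferase activity was then read as luminescence with ONE-Glo.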

[18] = biological target: Androgen receptor (Homo sapiens) (UniProt P10275); experiment: qHTS assay to identify small molecule antagonists of the androgen receptor (AR) signaling pathway using the MDA cell line (AID 743042; note: nearly all actives have a fitted effect of over 55% in size)
In short: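 Antagonist mode: compounds plus R1881 agonist added to MDA-kb2 AR-luc cells, incubated 16 h at 37C. Luciferase reporter luminescence quantified, with multiplexed CellTiter-Fluor readout for cell viability.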

[19] = biological target: Androgen receptor (Homo sapiens) (UniProt P10275); experiment: qHTS assay to identify small molecule agonists of the androgen receptor (AR) signaling pathway (AID 743036; active = well fitted activation curve with a large enough effect in the signal ratio in the repeat runs, with a control signal flat, not every such curve was filed as active; the % refers to the signal ratio)
In short: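 Screening used 2,000 AR-bla HEK293 cells per well, treated 16 h at 37C with test compounds in DMSO alongside positive and DMSO-only controls; beta-lactamase activity was then read by LiveBLAzer B/G FRET fluorescence after 2 h at room temperature.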

SMILES	Potency [1]	Potency [2]	Potency [3]	Potency [4]	Potency [5]	Potency [6]	Potency [7]	Potency [8]	Potency [9]	Potency [10]	Potency [11]	Potency [12]	Potency [13]	Potency (Aromatase (Homo sapiens))	Potency [14]	Potency [15]	Potency [16]	Potency [17]	Potency [18]	Potency [19]
Cc1oc2c(NC(=O)c3c(Cl)cccc3Cl)cccc2c1C(C)(C)O	inactive	43.3 µM (active)	27.3 µM (active)	48.6 µM (active)	inactive	24.3 µM (active)	7.7 µM (active)	inactive	43.6 µM [inhibitor] (active)	inactive	inactive									
Clc1ccc(Cn2c(CN3CCCC3)nc3ccccc32)cc1	inactive	4.03 µM (active)	2.54 µM (active)	7.17 µM (active)	inactive		11.4 µM (active)	inactive			inactive	inactive	inactive	inactive						
CC(C)O.CC(C)O.CCOC(=O)/C=C(\C)O.CCOC(=O)/C=C(\C)O.[Ti]	inactive	inactive	inactive	inactive	inactive	inactive	inactive	inactive			inactive	inactive	inactive							
O=C(Cl)c1cc(C(=O)Cl)cc(C(=O)Cl)c1	inactive	19.3 µM (active)	27.3 µM (active)	19.3 µM (active)	inactive			inactive	inactive	inactive	inactive	inactive	inactive		inactive	inactive				
CC(CC=O)c1ccccc1 (stereo not given)	inactive	inactive	inactive	inactive	inactive	inactive	inactive	inactive	inactive	inactive	inactive		inactive	inactive	inactive	inactive				
COC(=O)c1ccc(I)cc1S(=O)(=O)NC(=O)Nc1nc(C)nc(OC)n1	inactive	inactive	inactive	inactive	inactive	inactive	inactive				inactive	inactive	inactive	inactive						
CO[C@@H]1[C@H](OC(=O)/C=C/C=C/C=C/C=C/C(=O)O)CC[C@]2(CO2)[C@H]1[C@@]1(C)O[C@@H]1CC=C(C)C	inactive	1.9 nM (active) and 12.2 nM (active)	2.1 nM (active) and 17.2 nM (active)	2.7 nM (active) and 10.9 nM (active)	inactive	inactive		inactive		inactive	inactive	inactive	inactive	inactive	inactive	inactive				
CCCCc1ncc(/C=C(\Cc2cccs2)C(=O)O)n1Cc1ccc(C(=O)O)cc1	inactive	inactive	inactive	inactive	inactive	inactive	inactive	inactive			inactive		inactive	inactive						
CCOc1ccc(N=Nc2ccc(/C=C/c3ccc(N=Nc4ccc(OCC)cc4)cc3S(=O)(=O)O)c(S(=O)(=O)O)c2)cc1	inactive	inactive	inactive	inactive	inactive	47.8 µM (active)	47.8 µM (active)	inactive					inactive	inactive						
C=CCOc1ccccc1OCC(O)CNC(C)C (stereo not given)	inactive	inactive	inactive	inactive	inactive	inactive	inactive	inactive	inactive	inactive			inactive	inactive	inactive	inactive				
Clc1ccc2c(c1)CCc1cccnc1C2=C1CCNCC1	inactive	5.31 µM (active)	7.5 µM (active)	8.41 µM (active)	inactive	10.6 µM (active)	9.44 µM (active)		inactive	inactive	inactive	inactive								
Nc1cc(C(=O)O)c(O)c(S(=O)(=O)O)c1	inactive	inactive	inactive	inactive	inactive	inactive	inactive	inactive			inactive	inactive	inactive	inactive						
CC(=O)[O][Al][O]C(C)=O	inactive	inactive	inactive	inactive	inactive	inactive		inactive			inactive	inactive	inactive	inactive		inactive				
CCCCCCc1ccc(-c2ccc(C#N)cc2)cc1	inactive	inactive		inactive	inactive	inactive	inactive	inactive			inactive	inactive	inactive							
CC(C)Nc1ccc(NC(C)C)c2c1C(=O)c1ccccc1C2=O	inactive	inactive		inactive	inactive	inactive	inactive	inactive	inactive	inactive	inactive	inactive	inactive	inactive	inactive					
O=C1OC(=O)C2C3C=CC(C3)C12 (stereo not given)	inactive	inactive		inactive	inactive	inactive	inactive	inactive			inactive	inactive	inactive	inactive						
O=C1C(O)=C(O)C(=O)C(O)=C1O	inactive	inactive		inactive	inactive	inactive	inactive	inactive	inactive	inactive	inactive	inactive	inactive	inactive	inactive	inactive				
CN(C)c1ccc(CCO)cc1	inactive	inactive		inactive	inactive	inactive	inactive	inactive	inactive	inactive	inactive	inactive	inactive	inactive	inactive	inactive				
O=P(O)(OCc1ccccc1)OCc1ccccc1	inactive	inactive		inactive	inactive	inactive	inactive		inactive	inactive	inactive	inactive	inactive	inactive	inactive	inactive				
COc1ccc(-c2nc3ccc(C4=NNC(=O)CC4C)cc3[nH]2)cc1 (stereo not given)	inactive	11.9 µM (active)	11.9 µM (active)				23.7 µM (active)	inactive			inactive	inactive	inactive	inactive			19 µM (active)	inactive	inactive	
CCOc1ccc(N)c([N+](=O)[O-])c1	inactive	inactive		inactive	inactive	inactive	inactive	inactive	inactive	inactive	inactive		inactive	inactive	inactive	inactive				
Cc1ncc(CO)c(C=O)c1O	inactive	inactive		inactive	inactive	inactive	inactive	inactive	inactive	inactive	inactive	inactive	inactive	inactive	inactive	inactive				
CCCCCC[C@@H](O)C/C=C\CCCCCCCC(=O)OC	inactive	inactive		inactive	inactive	inactive	inactive	inactive		inactive	inactive	inactive	inactive	inactive	inactive	inactive	inactive	inactive	inactive	inactive
Nc1ccc(S(=O)(=O)Nc2ccccc2)cc1	inactive	inactive		inactive	inactive	inactive	inactive	inactive			inactive	inactive	inactive	inactive						
CCCCC1=NC2(CCCC2)C(=O)N1Cc1ccc(-c2ccccc2-c2nn[nH]n2)cc1	inactive	inactive		inactive	inactive				inactive	inactive	inactive	inactive	inactive	inactive	inactive	inactive				
CCCCCCCCO[C@@H]1O[C@H](CO)[C@@H](O)[C@H](O)[C@H]1O	inactive	inactive		inactive	inactive	inactive	inactive	inactive	inactive	inactive	inactive	inactive	inactive	inactive	inactive	inactive				
O=C(OCCc1ccccc1)c1ccccc1	inactive	inactive		inactive	inactive	inactive	inactive	inactive	inactive	inactive	inactive			inactive	24.3 µM (active)					
C=CCOC(=O)CCC1CCCCC1	inactive	inactive		inactive	inactive	inactive	inactive	inactive			inactive	inactive	inactive	inactive						

Reference: PubChem BioAssay (Tox21)
